From PubChem BioAssay (NCATS)
Several values for one entry are separate records, joined by “and”; a condition that tells them apart may be missing. Equal values may be shown once. Records with an inconclusive call do not appear. Activity calls are given as the source filed them. Unless noted, calls come from the whole dose curve; as a rule, active = well fitted curve in the direction sought with a large enough effect; inconclusive = small, poorly fitted or top-dose-only effect, or another doubt; inactive = no such curve, though single readings can be large; an effect the other way counts as inactive or inconclusive.

Columns and labels:
[1] = target: Mitogen-activated protein kinase 10 (Mus musculus) (UniProt Q61831); test: JNK3 AlphaScreen Assay (AID 530; active = well fitted curve in either direction with a large enough effect, not every such curve was filed as active;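 note: kinase came from lysate of stimulated human HepG2 cells; signal reports phosphorylation of biotinylated GST-cJun 1-79 at Ser73 with 10 µM ATP; % is set by controls: 0 for no effect and ±100 for the full control effect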)
Outline: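 qHTS format: compounds tested as titrations against IL-1beta/TNF-alpha-activated HepG2 lysate JNK3 with biotin-GST-cJun substrate and 10 uM ATP at room temperature. Loss of anti-phospho-cJun AlphaScreen signal indicates inhibition.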

[2] = Cellular Toxicity (caspase-3) HepG2 (AID 654);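 note: cells exposed to compound for 16 hours before reading; 0% = DMSO alone and 100% = caspase signal from 100 µM tamoxifen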
Outline: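 qHTS, HepG2, 1500 cells/well, complete medium; cpd 16 h 37 °C; Caspase-Glo 3/7, 20 min RT; lum. Norm: DMSO vs 100 uM tamoxifen; AC50 Hill fit.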

[3] = Cellular Toxicity (caspase-3) Jurkat (AID 655); settings: Jurkat caspase-3 activation, luminescence; caspase-3 activation: at 92.2 µM (top of the series), DMSO = 0%, tamoxifen = 100%;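 note: cells exposed to compound for 16 h at 37 °C before reading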
Outline: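 5000 Jurkat cells/well; compound 16 hr, 37 °C; Caspase-Glo 3/7 added, 20 min RT; luminescence read. Norm: DMSO = 0%, tamoxifen 100 uM = 100%. AC50, Hill model.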

[4] = Cellular Toxicity (caspase-3) SHSY5Y (AID 657)
Outline: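 qHTS, SH-SY5Y, 1500 cells/well, 5 h pre-incubation 37 °C; compound 16 h 37 °C; Caspase-Glo 3/7 1 h RT; luminescence. Norm.: DMSO = 0, 10 uM staurosporine = 100%. Hill fit → AC50.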

[5] = Cellular Toxicity (caspase-3) Hek293 (AID 664); settings: HEK293 caspase-3 activation, DMSO = 0%, 100 µM tamoxifen = 100%; at 92.2 µM (top of the series);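 note: cells exposed to compound for 16 h at 37 °C before readout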
Outline: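 Activation of caspase-3/7 is measured as increased luminescence from cleaved peptide-aminoluciferin substrate in HEK293 cells treated 16 hours at 37 °C. AC50 values come from Hill-equation fits of concentration-response data.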

[6] = MultiTox-Fluor Cytotoxicity Assay - LYMP1-001 - Dead Cells (AID 946);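 note: 0% = DMSO and 100% = tetraoctylammonium bromide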
Outline: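 LYMP1-001 lymphoblastoid cells (2500/well) treated 16 h at 37 C. Dead-cell protease cleavage of bis-AAF-R110 read at Ex/Em 485/520. Normalized to DMSO and 15 uM tetraoctylammonium bromide; AC50 from Hill fits.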

[7] = Cell Viability - LYMP2-019 (AID 973);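 note: 0% = DMSO alone and full effect = 92 µM tetraoctylammonium bromide; nearly all actives have a fitted effect of over 55% in size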
Outline: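 Cells plated at 2500/well and allowed 5 hr at 37 C before compound addition. After 24 hr incubation, CellTiter-Glo reagent was added, plates sat 30 min at room temperature, and luminescence was recorded.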

[8] = Cell Viability - LYMP2-023 (AID 975);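 note: cellular ATP measured by luciferase luminescence as viability proxy; plate controls were DMSO only for no effect and 92 µM tetraoctylammonium bromide control for full effect; nearly all actives have a fitted effect of over 55% in size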
Outline: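 Concentration-dependent drop in intracellular ATP measures acute cytotoxicity in a human lymphoblastoid line treated for 24 hours in complete culture medium. AC50 values are taken from Hill-equation fits of qHTS data.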

[9] = Cell Viability - LYMP2-002 (AID 977);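 note: compound exposure lasted 24 h at 37 °C; plate controls were DMSO only for no effect and 92 µM tetraoctylammonium bromide for full effect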
Outline: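 Human lymphoblastoid LYMP2-002 cells, 2500 per well, exposed to compounds for 24 h at 37 C in complete medium; viability read as intracellular ATP by CellTiter-Glo luminescence, AC50 from Hill fits.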

[10] = Cell Viability - LYMP2-008 (AID 980); note: % is set by controls: 0 for no effect and ±100 for the full control effect; nearly all actives have a fitted effect of over 60% in size
Outline: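 Acute cytotoxicity is scored as concentration-dependent loss of cellular ATP in a human lymphoblastoid line after 24 hr treatment at 37 C. ATP is quantified by luciferase luminescence.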

[11] = Cell Viability - LYMP2-024 (AID 988);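 note: plate controls were DMSO only for no effect and 92 µM tetraoctylammonium bromide for full effect; nearly all actives have a fitted effect of over 60% in size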
Outline: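 Acute toxicity is measured as concentration-dependent loss of intracellular ATP in a human lymphoblastoid line treated 24 hours at 37 C. Luciferase luminescence quantifies ATP; AC50 values come from standard Hill-equation modelling.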

[12] = qHTS assay for small molecule activators of the p53 signaling pathway (AID 651743; active = well fitted activation curve with a large enough effect in the signal ratio, not every such curve was filed as active; the % refers to the signal ratio; note: % of control where 0% means no effect); settings: HCT-116 p53RE-bla, beta-lactamase FRET ratio, 16 h; activation: hits give high values
Outline: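 HCT-116 p53RE-bla, 4,000 cells/well; 5 h settle; cpd/DMSO 16 h, 37 C; LiveBLAzer B/G 2 h RT; fluorescence intensity.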

[13] = target: Tumor necrosis factor (Homo sapiens) (UniProt P01375); test: qHTS assay to identify small molecules that stimulate Tumor Necrosis Factor-alpha (TNF-alpha) secretion (AID 651757; active = well fitted curve in the direction sought with a large enough effect in the signal ratio; the % refers to the signal ratio; note: 0% is about no effect)
Outline: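 Secreted TNF-alpha from compound-treated THP-1 cells (17 hrs, 37 C) was quantified with a homogeneous time-resolved fluorescence antibody assay.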

[14] = qHTS assay for small molecule agonists of the antioxidant response element (ARE) signaling pathway measured by Nrf2-dependant transcriptional activity (AID 720636; active = well fitted curve in the direction sought with a large enough effect in the repeat runs; an effect the other way counts as inactive or inconclusive;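 note: HepG2 cells with an ARE-driven luciferase reporter; % of control where 0% means no effect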)
Outline: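 We exposed ARE-luc HepG2 cells, seeded in assay medium with 1% dialyzed FBS and allowed 6 hr to adhere, to test compounds overnight (16 hr, 37 C) before measuring luciferase with ONE-Glo.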

[15] = Cell Viability - Mesenchymal (AID 546);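 note: cells exposed to compound for 40 hours before reading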
Outline: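 Human kidney mesenchymal cells from normal renal glomeruli, 1000 cells/well, rested 5 hr at 37 °C, then treated 40 hr at 37 °C in complete medium. Cellular ATP read by CellTiter-Glo luminescence; AC50 from Hill-equation fits.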

[16] = Cellular Toxicity (caspase-3) SK-N-SH (AID 661);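 note: 0% = DMSO basal and 100% = 10 µM staurosporine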
Outline: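 Caspase 3/7 activation is measured as a luminescence increase from aminoluciferin released by substrate cleavage in SK-N-SH cells after 16 hr compound treatment; values are AC50 from concentration-response curves.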

[17] = Cellular Toxicity (caspase-3) NIH 3T3 (AID 666);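 note: caspase signal read after 16 h compound exposure; 0% = DMSO basal and 100% = 100 µM tamoxifen stimulation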
Outline: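 Concentration-response qHTS in NIH 3T3 mouse fibroblasts scores caspase-3/7 activation as rising luminescence after 16 hr compound exposure. Signals are scaled between DMSO-only and 100 uM tamoxifen.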

[18] = Cell Viability - LYMP2-009 (AID 968);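 note: 0% = DMSO alone and the full-kill end = tetraoctylammonium bromide at 92 µM; nearly all actives have a fitted effect of over 55% in size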
[19] = qHTS assay for small molecule antagonists of the retinoid-related orphan receptor gamma (ROR-gamma) signaling pathway - cell viability counter screen (AID 720652; active = well fitted curve in the direction sought with a large enough effect in the repeat runs; an effect the other way counts as inactive or inconclusive;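 note: CHO reporter cells with doxycycline-induced ROR-gamma expression; compound exposure lasted 16 hr before ATP read; % is set by controls: 0 for no effect and ±100 for the full control effect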)
Outline: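 Cytotoxicity is quantified via intracellular ATP (CellTiter-Glo luminescence) in doxycycline-induced CHO ROR response element-luciferase reporter cells treated with compound for 16 hr at 37 C, 5% CO2.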

[20] = qHTS assay for cell viability of the p53RE-bla HCT-116 cell line (AID 743292); note: % is set by controls: 0 for no effect and ±100 for the full control effect; nearly all actives have a fitted effect of over 55% in size
Outline: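 In this qHTS counter-screen, metabolically competent p53RE-bla HCT-116 cells were counted via their ATP content. Compounds were applied for 16 h at 37 C and luciferase-coupled luminescence was measured.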

Sequence of Tumor necrosis factor (Homo sapiens) (P01375 whole entry, looked up): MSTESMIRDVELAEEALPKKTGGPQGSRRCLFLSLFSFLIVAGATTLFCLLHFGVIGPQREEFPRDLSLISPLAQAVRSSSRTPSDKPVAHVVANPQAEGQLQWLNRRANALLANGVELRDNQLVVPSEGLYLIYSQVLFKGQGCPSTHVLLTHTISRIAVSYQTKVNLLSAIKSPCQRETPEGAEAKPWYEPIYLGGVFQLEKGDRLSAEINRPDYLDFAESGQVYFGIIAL

CCCCC#N
inactive: Potency [1] | outcome [2] | caspase-3 activation [3] 0.125% | outcome [4] | caspase-3 activation [5] -1.9% | outcome [6] | Potency [7] | Potency [8] | Potency [9] | Potency [10] | Potency [11] | activation [12] -7.46% | outcome [13] | Potency [14]

O=Cc1ccc(Cl)cc1Cl
inactive: Potency [1] | Potency [15] | outcome [2] | caspase-3 activation [3] 8.63% | outcome [4] | Potency [16] | caspase-3 activation [5] -1.13% | Potency [17] | outcome [6] | Potency [18] | Potency [7] | Potency [8] | Potency [9] | Potency [10] | Potency [11] | activation [12] -1.2% | outcome [13] | Potency [14] | Potency [19] | Potency [20]

CC(C)OS(C)(=O)=O
inactive: Potency [1] | outcome [2] | outcome [4] | Potency [16] | caspase-3 activation [5] -0.589% | Potency [17] | Potency [18] | Potency [7] | Potency [8] | Potency [9] | Potency [10] | activation [12] -0.853% | Potency [14] | Potency [19]

c1ccc2c(c1)CCNC2
inactive: Potency [15] | outcome [2] | caspase-3 activation [3] 0.933% | outcome [4] | Potency [16] | Potency [17] | Potency [7] | Potency [8] | Potency [9] | Potency [10] | Potency [11] | activation [12] -2.09% | outcome [13] | Potency [14] | Potency [19] | Potency [20]

O=[N+]([O-])c1ccc2c3c(cccc13)CC2
inactive: Potency [1] | Potency [15] | outcome [2] | outcome [4] | Potency [16] | caspase-3 activation [5] 1.65% | Potency [17] | outcome [6] | Potency [18] | Potency [7] | Potency [8] | Potency [9] | Potency [10] | Potency [11] | activation [12] -4.24% and -1.29% | outcome [13] | Potency [14] | Potency [19] | Potency [20]

Nc1ccc(Cl)c(Cl)c1
inactive: Potency [1] | Potency [15] | outcome [2] | caspase-3 activation [3] 0.952% | outcome [4] | Potency [16] | caspase-3 activation [5] 0.307% | outcome [6] | Potency [18] | Potency [7] | Potency [8] | activation [12] 0.678% | outcome [13] | Potency [14]

CCSC(=O)N1CCCCCC1
inactive: Potency [15] | outcome [2] | outcome [4] | Potency [16] | caspase-3 activation [5] 2.55% | Potency [17] | outcome [6] | Potency [18] | Potency [8] | Potency [9] | Potency [10] | activation [12] -3.15% and 2.49% | outcome [13] | Potency [14] | Potency [19] | Potency [20]

[O-][Cl+]O
inactive: Potency [1] | Potency [15] | caspase-3 activation [3] 0.134% | outcome [4] | Potency [16] | caspase-3 activation [5] 1.6% | Potency [17] | outcome [6] | Potency [18] | Potency [10] | Potency [11] | activation [12] 0.903% | outcome [13] | Potency [14] | Potency [20]

CCOP(=S)(OCC)Oc1nc(Cl)c(Cl)cc1Cl
inactive: Potency [15] | outcome [2] | caspase-3 activation [3] -1.27% | outcome [4] | Potency [16] | caspase-3 activation [5] 2.26% | Potency [17] | outcome [6] | Potency [18] | Potency [7] | Potency [8] | Potency [9] | Potency [11] | activation [12] 2.38% [middle of 4 runs] | outcome [13] | Potency [14] | Potency [19] | Potency [20]

O=P(OCCCl)(OCCCl)OCCCl
inactive: Potency [15] | outcome [2] | caspase-3 activation [3] -1.25% | outcome [4] | Potency [16] | caspase-3 activation [5] 4.86% | outcome [6] | Potency [18] | Potency [7] | Potency [8] | Potency [9] | Potency [11] | activation [12] -2.67% | Potency [14] | Potency [19] | Potency [20]

O=C(Cc1ccccc1)OCc1ccccc1
inactive: outcome [2] | caspase-3 activation [3] 3.55% | outcome [4] | Potency [16] | caspase-3 activation [5] 2.6% | Potency [17] | outcome [6] | Potency [7] | Potency [8] | Potency [9] | Potency [10] | Potency [11] | outcome [13] | Potency [14] | Potency [19] | Potency [20]

CN(C)C(=O)Nc1ccc(Cl)cc1
inactive: Potency [15] | outcome [2] | caspase-3 activation [3] -0.0397% | outcome [4] | Potency [16] | outcome [6] | Potency [18] | Potency [7] | Potency [8] | Potency [9] | Potency [10] | activation [12] -1.85% and -2.71% | Potency [14] | Potency [19] | Potency [20]

Cc1cccc(N)c1C
inactive: Potency [1] | Potency [15] | caspase-3 activation [3] 0.961% | outcome [4] | Potency [16] | caspase-3 activation [5] 1.27% | Potency [17] | outcome [6] | Potency [18] | Potency [7] | Potency [8] | Potency [9] | Potency [10] | Potency [11] | activation [12] 12.1% | outcome [13] | Potency [14] | Potency [19] | Potency [20]
